Screening data from PubChem BioAssay.
Most compounds without a hit are left out; they make up all but 19% or so of the library.
TGFb inhibitor = inhibitors of TGF-b signaling. HepG2 CAGA-GFP TGF-b/SMAD3 reporter, GFP fluorescence, 18 h; TGF-beta stimulated, 500 pg/mL final. Potency, µM (top dose mostly 46.1 µM), inactives show at the top dose activity, negative = inhibition, usual class: inhibitors. actives 1.2% (n = 410,000); also: potency is read from the fitted curve at half-maximal effect; % is scaled to controls: 0 for no effect and ±100 for the full control effect; nearly all actives have a fitted effect of over 65% in size
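First, reporter cells (HEPG2 CAGA-GFP) rested 2 h at 37 degrees C. Next, compounds were pinned in and TGF-beta added to 500 pg/mL final. After 18 h, GFP was imaged per cell and summed per well.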
TDP1 block = TDP1 (human) enzyme inhibition; Q9NUW8; recombinant TDP1, AlphaScreen DNA substrate cleavage; Potency, µM (doses to about 130 µM), for the others: at the top dose activity change, negative = inhibition, actives largely listed as inhibitors; actives 0.28% (n = 350,000); AID 485290; also: potency is read from the fitted curve at half-maximal effect; % is scaled to controls: 0 for no effect and ±100 for the full control effect; nearly all actives have a fitted effect of over 40% in size
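Signal: AlphaScreen proximity between streptavidin donor and anti-FITC acceptor beads on intact substrate. Reaction: Tdp1 1 nM, substrate 15 nM final, 5 min RT after 15 min compound preincubation.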
DT40 TDP1 CPT = growth inhibition of DT40 Tdp1-/-;hTDP1 cells with camptothecin (screen for TDP1 inhibitors); chicken DT40 Tdp1-/-;hTDP1 cells + 20 nM CPT, ATP luminescence, 48 h; AID 686979; actives 12% (n = 420,000); Potency, µM (titrated, usually from 46.2 µM), for inactives: at the top dose activity change, negative = growth inhibition, actives largely listed as inhibitors; also: potency is read from the fitted curve at half-maximal effect; % is scaled to controls: 0 for no effect and ±100 for the full control effect; nearly all actives have a fitted effect of over 55% in size
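Chicken DT40 Tdp1-/- cells stably complemented with human TDP1 were seeded at 400 cells/well in medium containing 20 nM camptothecin, exposed to pin-transferred compounds, and grown at 37 °C for at least 48 hr. Viability was read as ATP luminescence.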
IL1B secr inh = blocks inflammasome-driven IL-1 beta release. activity change, % at 57.5 µM. THP-1 LPS/ATP IL-1B secretion, AlphaLISA, 16 h; stronger effect = lower value. actives 4.7% (n = 360,000); in the data active = activity change below about -50%; inconclusive = mostly about -30% to -49%; also: % is scaled to controls: 0 for no effect and ±100 for the full control effect
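Secreted IL-1B measured by AlphaLISA bead assay after 16 h compound exposure of THP-1 cells; compounds (final up to 57.5 uM) added 1 h before LPS (250 ng/mL) and ATP (1.25 mM) stimulation; lower signal means less secretion.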
HepG2 viability = HepG2 cytotoxicity, counter-screen for TGF-b inhibitors. HepG2 CAGA-GFP viability, ATP luminescence, 18 h. Potency, µM (highest dose often 46.1 µM), without a hit: at the highest dose activity change, negative = cytotoxicity, usual class: cytotoxic. actives 0.76% (n = 410,000). AID 588856; also: potency is read from the fitted curve at half-maximal effect
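HepG2 CAGA-GFP cells (1000/well, DMEM with 1% FBS) received compound, then TGF-beta at 500 pg/mL final, and were incubated 18 hours at 37 degrees C. Viability was read by CellTiter-Glo luminescence. Media-only wells were set as complete cell-killing and DMSO as no toxicity.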
TDP1 cell noCPT = qHTS for Inhibitors of human tyrosyl-DNA phosphodiesterase 1 (TDP1): qHTS in cells in absence of CPT | DT40 Tdp1-/- hTDP1 cells, no CPT, ATP luminescence, 48 h | Potency, µM (doses to about 46.2 µM), inactives show at the top dose activity change, negative = growth inhibition, usual class: inhibitors | actives 15% (n = 420,000) | AID 686978, 2013; also: potency is read from the fitted curve at half-maximal effect; % is scaled to controls: 0 for no effect and ±100 for the full control effect; nearly all actives have a fitted effect of over 55% in size
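DT40 Tdp1-/-;hTDP1 cells, no CPT (DMSO vehicle only), 400 cells/well; compounds pin-transferred; ≥48 hr, 37 °C; CellTiter-Glo 30 min RT dark, luminescence read.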
Active calls of the source: *; ? = inconclusive; · = no result shown; [ ] = another dose, or the depositor's remark. Unless noted, calls follow the shape of the dose curve; as a rule, active = well fitted curve in the direction sought with a large enough effect; inconclusive = small, poorly fitted or top-dose-only effect, or another doubt; inactive = no such curve, though single readings can be large; an effect the other way counts as inactive or inconclusive.

SMILES	TGFb inhibitor	TDP1 block	DT40 TDP1 CPT	IL1B secr inh	HepG2 viability	TDP1 cell noCPT
CCC1(C)NC(=O)N(CC(=O)c2cc(C)n(C3CC3)c2C)C1=O (centres undefined)	-4%	2%	?	5	1%	?
CCC/C=C(\CCC)C(NC(=O)c1ccc(C(=O)OC)cc1)c1ccc(C(=O)OC)cc1 (centres undefined)	13%	0%	9.2µM*	33	-11%	7.3µM*
CCN(CCn1cccn1)Cc1ccccc1OCC(O)CN1CCc2ccccc2C1 (centres undefined)	-4%	·	?	-3	-28%	?
Cc1cccc(-c2nc3c(c(SCC(=O)N(C)C)n2)CCCC3)c1	?	0%	?	0	-8%	16µM*
CCOC(=O)CNC(=O)c1ccc2[nH]c3ccccc3c2c1	?	8%	?	-63*	-25%	?
N#CC1=C(N)Oc2ccc3ccccc3c2C1c1cccnc1 (centres undefined)	-26%	4%	3.7µM*	0	-27%	5.2µM*
CCN(CC)C(=O)Oc1ccc(Cl)c2cccnc12	-16%	-2%	4%	-4	-8%	-11%
CCC(C)NC(=O)c1cc(-c2cccc(OC)c2)on1 (centres undefined)	1%	4%	17%	·	0%	-23%
CC(C)N(C)S(=O)(=O)c1ccc(NC(=O)C2=COCCO2)cc1	8%	1%	-17%	-3	4%	8%
CCCc1noc(-c2ccc(NCc3ccccc3OC)c([N+](=O)[O-])c2)n1	-28%	9%	10µM*	·	-12%	7.3µM*
COc1ccc(/C(C)=N/Nc2nc3ccccc3n3cnnc23)cc1OC	23%	2%	?	-5	-2%	21µM*
COc1cc(/C=C/c2cccc[n+]2C)ccc1OCC(=O)Nc1ccccc1	-1%	·	-31%	-17	-7%	-20%
O=C1C=C(O)c2ccccc2C1=O	·	4%	?	·	·	-2%[9.04 µM]
O=C(/C=C/c1ccc([N+](=O)[O-])cc1)c1cccnc1	?	7%	15µM*	-14	-62%	?
COc1ccccc1Nc1nc(Cl)nc(NC(C)(C)C)n1	5%	-2%	6%	-22	3%	-28%
Cc1ccc2c(c1)nnn2C1CCN(CC(=O)c2ccc(Cl)cc2)CC1	0%	7%	-23%	8	-6%	-13%
O=C(CCc1nnc(CCCCc2ccccc2)o1)N1CCCC(O)C1 (centres undefined)	6%	-1%	-3%	0	-13%	16%
CCCNC(=O)c1ccc(N2CCC3(CC2)CC(c2ccccc2)=NO3)c(NC(=O)c2ccco2)c1	-8%	·	18µM*	-15	-16%	16µM*
Cn1cnc([N+](=O)[O-])c1Sc1ccncn1	?	·	-28%	-5	-21%	13µM*
Cc1ccc(NC(=O)c2cc(S(=O)(=O)NC3CCCCC3)ccc2F)cc1Cl	10µM*	5%	23µM*	·	10µM*	21µM*
CC(C)c1ccccc1NC(=O)COC(=O)c1c2c(nc3ccccc13)CCN(Cc1ccccc1)C2	?	4%	?	-17	-24%	10µM*
COc1ccc(Nc2nnc(SC(C(=O)Nc3cc(C)ccc3C)c3ccccc3)s2)cc1 (centres undefined)	-6%	5%	?	3	-10%	21µM*
